Bioassay records (PubChem)
Vif-A3G inh: qHTS for Inhibitors of Vif-A3G Interactions: qHTS; HeLa A3G-eYFP + Vif (tagged APOBEC3G with the HIV-1 protein that degrades it), YFP fluorescence, overnight; Potency, µM (series often up to 46.1 µM), inactives show top-dose activity, negative = active, actives largely listed as inhibitors; actives 0.076% (n = 410,000); AID 602310, 2012; note: potency is the fitted concentration of half-maximal effect; % is set by controls: 0 for no effect and ±100 for the full control effect; nearly all actives have a fitted effect of over 60% in size
Target sequence (Q9HC16 whole entry, looked up): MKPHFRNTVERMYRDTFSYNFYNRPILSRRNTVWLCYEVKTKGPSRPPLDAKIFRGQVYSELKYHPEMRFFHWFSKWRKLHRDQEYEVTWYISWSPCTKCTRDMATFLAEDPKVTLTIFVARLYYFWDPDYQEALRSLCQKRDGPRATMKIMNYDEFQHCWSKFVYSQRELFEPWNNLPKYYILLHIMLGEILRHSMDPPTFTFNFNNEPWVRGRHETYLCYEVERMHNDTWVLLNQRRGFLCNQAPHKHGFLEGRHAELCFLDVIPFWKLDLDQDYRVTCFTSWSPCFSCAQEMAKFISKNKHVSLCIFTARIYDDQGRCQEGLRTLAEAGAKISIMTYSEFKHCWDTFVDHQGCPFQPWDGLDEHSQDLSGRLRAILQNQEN
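Read-out is eYFP fluorescence (Ex 488/Em 500-530) from Vif-expressing HeLa A3G-eYFP cells; more signal means A3G escaped Vif-mediated degradation. Cells plated overnight, compound pinned in, incubated overnight at 37 deg C.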
SW480 rereplic: A quantitative high throughput screen for small molecules that induce DNA re-replication in SW480 colon adenocarcinoma cells. actives 1.8% (n = 340,000). Potency, µM (top dose mostly 46.1 µM), for inactives: top-dose re-replication activation, usual class: activators. SW480 DNA re-replication, Hoechst DNA content imaging, 48 h. AID 624297, 2012; note: potency is the fitted concentration of half-maximal effect; % of control where 0% means no effect; nearly all actives have a fitted effect of over 55% in size
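Hoechst fluorescence of nuclei (405 nm excitation, 500-530 nm emission) measured by plate-scanning imager after 48 hr compound exposure at 37 C; re-replication scored as increased number of nuclei with elevated intensity.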
MCF10A rerep: A quantitative high throughput screen for small molecules that induce DNA re-replication in MCF 10a normal breast cells. MCF 10A DNA re-replication, Hoechst nuclear intensity, 48 h. AID 624296, 2012. Potency, µM (highest dose often 46.1 µM), without a hit: at the highest dose activity, positive = re-replication, usual class: activators. actives 2.9% (n = 350,000); note: potency is the fitted concentration of half-maximal effect; % of control where 0% means no effect; nearly all actives have a fitted effect of over 50% in size
Giardia killer: Small Molecules that selectively kill Giardia lamblia: qHTS. actives 0.15% (n = 340,000). Giardia lamblia trophozoite viability. activity change, % at 7.66 µM, hits read low; in the data active = activity change below about -80%; inconclusive = between about -30% and that limit;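 note: parasites exposed to compound for two days anaerobically before the ATP read; % is set by controls: 0 for no effect and ±100 for the full control effect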
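Giardia lamblia trophozoites (100 cells/well) were incubated with compounds for 48 h at 37 deg C under anaerobic conditions. Viability was read as ATP content by one-step luminescence after 15-30 min at room temperature.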
IL-1B inflam inh: qHTS for Inhibitors of Inflammasome Signaling: IL-1-beta AlphaLISA Primary Screen; THP-1 LPS/ATP IL-1B secretion, AlphaLISA, 16 h; hits give low values; activity change, % at 57.5 µM; actives 4.7% (n = 360,000); in the data active = activity change below about -50%; inconclusive = mostly about -30% to -49%; note: % is set by controls: 0 for no effect and ±100 for the full control effect
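Secreted IL-1B measured by AlphaLISA bead assay after 16 h compound exposure of THP-1 cells; compounds (final up to 57.5 uM) added 1 h before LPS (250 ng/mL) and ATP (1.25 mM) stimulation; lower signal means less secretion.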
Vif-A3F inh: qHTS for Inhibitors of Vif-A3F Interactions: qHTS. HeLa A3F-eYFP + Vif (tagged APOBEC3F with the HIV-1 protein that degrades it), YFP fluorescence increase. Potency, µM (top dose mostly 46.1 µM), for inactives: at the top dose activity, negative = active. actives 0.2% (n = 390,000). AID 602313, 2012; note: potency is the fitted concentration of half-maximal effect; % of control where 0% means no effect; nearly all actives have a fitted effect of over 65% in size
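Fluorescence increase (Ex 488/Em 500-530) after overnight compound treatment at 37 deg C flags inhibition of Vif-driven A3F-eYFP loss in stable HeLa A3F-eYFP/Vif cells seeded overnight beforehand.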
* marks the source's active call; other numbers are inactive results. The list is not random: actives were taken first. Their share in the collection is about 6.9%. Unless noted, calls come from the whole dose curve; as a rule, active = well fitted curve in the direction sought with a large enough effect; inconclusive = small, poorly fitted or top-dose-only effect, or another doubt; inactive = no such curve, though single readings can be large; an effect the other way counts as inactive or inconclusive.

How did CCOc1ccc(-c2nc(N)ncc2-c2ccc(OC)cc2)c(O)c1 do in these assays?
Vif-A3G inh: 3%; SW480 rereplic: inconclusive; MCF10A rerep: -53%; Giardia killer: 3; IL-1B inflam inh: -8; Vif-A3F inh: -1%

Results for Cc1cccc(N2CCN(C(=O)c3cc4c(=O)n(C)c5ccccc5c4s3)CC2)c1C ?
Vif-A3G inh: -2%; Vif-A3F inh: 1%

How did N#C/C(=C\c1cccnc1)C(=O)NC1CCCCC1 do in these assays?
Vif-A3G inh: -3%; SW480 rereplic: 9%; MCF10A rerep: 12%; Giardia killer: 1; IL-1B inflam inh: -78*; Vif-A3F inh: 0%

What do the screens show for `CC(C)CNS(=O)(=O)c1ccc(S(=O)(=O)N2CCC3(CC2)OCCO3)cc1`?
Vif-A3G inh: -4%; SW480 rereplic: 0.18µM*; MCF10A rerep: -57%; Giardia killer: -11; IL-1B inflam inh: 0; Vif-A3F inh: -7%

What do the screens show for `CN(CCOc1ccccc1)C(=O)c1cc(S(=O)(=O)N2CCCCC2)ccc1Cl`?
Vif-A3G inh: 3%; SW480 rereplic: -88%; MCF10A rerep: 5%; Giardia killer: -23; IL-1B inflam inh: -65*; Vif-A3F inh: 1%

Results for O=C(NCc1cccc(F)c1)c1cccc2c1C(=O)c1ccc(N3CCC(Cc4ccccc4)CC3)cc1S2(=O)=O ?
Vif-A3G inh: 11µM*; SW480 rereplic: -2%; MCF10A rerep: 12µM*; Giardia killer: 8; IL-1B inflam inh: -4; Vif-A3F inh: 32µM*

Results for CCN(CC)C(=O)c1sc(NC(=O)Cc2cccs2)c(C#N)c1C ?
Vif-A3G inh: 0%; SW480 rereplic: 16%; MCF10A rerep: 1%; Giardia killer: 3; IL-1B inflam inh: -17; Vif-A3F inh: 0%

Results for COc1cccc(CN2CCN(Cc3cc(OC)c(OC)c(OC)c3)CC2)c1OC ?
Vif-A3G inh: -7%; SW480 rereplic: 0%; MCF10A rerep: 7%; Giardia killer: -11; IL-1B inflam inh: 23; Vif-A3F inh: 1%

How did CN(C)c1ccc(/C=C/c2cc[n+](C)cc2)cc1 do in these assays?
Vif-A3G inh: inconclusive; SW480 rereplic: inconclusive; MCF10A rerep: inconclusive; Giardia killer: -3; IL-1B inflam inh: 0; Vif-A3F inh: inconclusive

How did COc1ccc(CCNc2nc(-c3cccnc3)nc3ccccc23)cc1OC do in these assays?
Vif-A3G inh: -23%; SW480 rereplic: inconclusive; MCF10A rerep: inconclusive; Giardia killer: 8; IL-1B inflam inh: inconclusive; Vif-A3F inh: 6%

How did NNC(=O)c1ccc(CSc2cccc3cccnc23)cc1 do in these assays?
Vif-A3G inh: 4%; SW480 rereplic: -1%; MCF10A rerep: 15%; Giardia killer: 13; IL-1B inflam inh: -25; Vif-A3F inh: -2%

How did CCOC(=O)CSc1n[nH]c(=S)s1 do in these assays?
Vif-A3G inh: 1%; SW480 rereplic: -6%; MCF10A rerep: 5%; Giardia killer: 6; IL-1B inflam inh: 19; Vif-A3F inh: 3%

How did CC(=O)Oc1ccc2c(c1)CCC1C2CCC2(C)C(OC(C)=O)CCC12 (stereo not given) do in these assays?
Vif-A3G inh: -17%; SW480 rereplic: 0%; MCF10A rerep: inconclusive; Giardia killer: 11; IL-1B inflam inh: 40; Vif-A3F inh: -10%

What do the screens show for `Cc1ccc(-c2csc(N3CCN(CCCn4c(-c5ccncc5)nc5ccccc54)CC3)n2)cc1`?
Vif-A3G inh: -13%; SW480 rereplic: inconclusive; MCF10A rerep: 23µM*; Giardia killer: -5; IL-1B inflam inh: 3; Vif-A3F inh: -1%

Results for O=C(NCCc1ccccc1)c1nccc2ccccc12 ?
Vif-A3G inh: -1%; SW480 rereplic: -2%; MCF10A rerep: 0%; Giardia killer: -10; IL-1B inflam inh: 6; Vif-A3F inh: 6%

How did CCCc1ccc(OC(C)C(=O)Nc2sc3c(c2C(=O)OC)CCCCC3)cc1 (stereo not given) do in these assays?
Vif-A3G inh: 4%; Vif-A3F inh: 2%

Results for CCCOC(=O)c1c(NC(=O)C2c3ccccc3Oc3ccccc32)sc2c1CCC(C)C2 (stereo not given) ?
Vif-A3G inh: 4%; Vif-A3F inh: 1%

What do the screens show for `O=C(CN(C1CCCCC1)S(=O)(=O)c1ccccc1)NCC1CCCO1` (stereo not given)?
Vif-A3G inh: 1%; SW480 rereplic: -1%; MCF10A rerep: -3%; Giardia killer: -5; IL-1B inflam inh: 1; Vif-A3F inh: -6%

Results for COc1ccc(OC)c(Nc2nc(NCCCN(C)C)nc(N)c2[N+](=O)[O-])c1 ?
Vif-A3G inh: 0%; SW480 rereplic: inconclusive; MCF10A rerep: inconclusive; Giardia killer: -23; IL-1B inflam inh: -99*; Vif-A3F inh: 9%

What do the screens show for `O=C(/C=C/c1ccc(O)c(O)c1)c1ccccc1O`?
Vif-A3G inh: -19%; SW480 rereplic: -3%; MCF10A rerep: inconclusive; Giardia killer: 10; IL-1B inflam inh: -93*; Vif-A3F inh: inconclusive

Results for Cc1nn(-c2nc(-c3ccco3)cc(C(F)(F)F)n2)c(C)c1Br ?
Vif-A3G inh: -3%; SW480 rereplic: -2%; MCF10A rerep: 0%; Giardia killer: inconclusive; IL-1B inflam inh: 16; Vif-A3F inh: 1%

How did Cc1ccc(C)c(N2N=C(C(=O)Nc3ccccc3N3CCOCC3)CCC2=O)c1 do in these assays?
Vif-A3G inh: -10%; SW480 rereplic: 12%; MCF10A rerep: inconclusive; Giardia killer: 5; IL-1B inflam inh: -10; Vif-A3F inh: -1%

How did COc1ccc(-c2coc3cc4oc(=O)cc(-c5ccccc5)c4cc23)cc1F do in these assays?
Vif-A3G inh: inconclusive; SW480 rereplic: inconclusive; MCF10A rerep: 6.5µM*; Giardia killer: -19; IL-1B inflam inh: 46; Vif-A3F inh: -16%

How did CN(C)c1nc2ccccc2c(N)c1-c1ccccc1 do in these assays?
Vif-A3G inh: 5%; SW480 rereplic: 3%; MCF10A rerep: inconclusive; Giardia killer: 4; IL-1B inflam inh: -10; Vif-A3F inh: -7%

Results for CCCc1nnc(NC(=O)c2cc(=O)c3ccccc3o2)s1 ?
Vif-A3G inh: -1%; Vif-A3F inh: -5%

How did CCOc1ccccc1CN1CCN(Cc2[nH]c3ccccc3c2C)CC1CCO (stereo not given) do in these assays?
Vif-A3G inh: 3%; SW480 rereplic: 16%; MCF10A rerep: 10%; Giardia killer: 7; IL-1B inflam inh: -9; Vif-A3F inh: -6%

What do the screens show for `COc1cc(C2CC(=O)c3cnc(N4CCN(CCO)CC4)nc3C2)cc(OC)c1OC` (stereo not given)?
Vif-A3G inh: 1%; Vif-A3F inh: 1%

What do the screens show for `Cc1cccc(C(=O)NCC(=O)NC(C)CCc2ccccc2)c1` (stereo not given)?
Vif-A3G inh: -10%; SW480 rereplic: inconclusive; MCF10A rerep: 4%; Giardia killer: -9; IL-1B inflam inh: 0; Vif-A3F inh: 1%

What do the screens show for `CC(C)(C)CC(C)(C)NC(=S)Nc1ccc(S(=O)(=O)N2CCOCC2)cc1`?
Vif-A3G inh: -1%; SW480 rereplic: 12%; MCF10A rerep: inconclusive; Giardia killer: -15; IL-1B inflam inh: -71*; Vif-A3F inh: -8%
